PubChem BioAssay AID1852 (Sanford-Burnham Center for Chemical Genomics, 2009)
Among all 2,500 compounds or so, about 1,100 (44%) were called active.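 Rule for the calls: active = inhibition above 50% at 4 µM in the single-point screen; inactive = inhibition of 50% or less.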 The set was probably picked from earlier hits. This is one part of the list.

Test: TNF-a-driven NF-kB reporter inhibitors, primary screen, selectivity assay for NOD1/NOD2 signaling inhibitor project, cell-based, HEK293T NF-kB-Luc, luminescence (AID 1852)
Settings: TNF-a induced, 14 h, at 4 µM, active compounds read high

inhibition, inactive:
Cc1ccc(/C=C2/SC(=S)N(c3ccc(S(=O)(=O)Nc4nccs4)cc3)C2=O)cc1 21%
O=[N+]([O-])c1ccc(/C=N/NC(=S)Nc2ccc(Cl)cc2Cl)s1 31.8%
Cc1ccc(O)c(C(=O)c2cc(C#N)c3nc4ccccc4n3c2)c1 33%
Cc1ccc(CNC(=O)C2CCCN(S(=O)(=O)c3cccc4nonc34)C2)cc1 (centres undefined) 43.1%
COc1ccc(-c2nnc(Sc3nc4ccccc4o3)c3ccccc23)cc1 -25.6%
CCc1ccc(S(=O)(=O)Nc2ccc(O)c3ccccc23)cc1 36.3%
Cn1c(Sc2ccc(Br)cc2)c(C=O)c2ccccc21 48.7%
Cc1ccc(S(=O)Cc2ccc(C(=O)N3CCN(C4CCCCC4)CC3)o2)cc1 (centres undefined) -23.1%
COc1cc(/C=C2/CCc3ccccc3C2=O)cc(OC)c1OC -23.8%
Cc1ccc(S(=O)(=O)Nc2ccc(Br)cc2/C=N/n2cnnc2)cc1 47.3%
COc1ccc(NC(=O)CN2CCc3ccccc3C2)c([N+](=O)[O-])c1 -10.5%
O=C(/C=C/c1ccc(Cl)cc1Cl)N1CCN(c2ccccc2[N+](=O)[O-])CC1 -38.9%
COc1ccccc1NC(=O)CSc1nnc(Cc2cccn2C)n1-c1ccc(F)cc1 -5.9%
O=C(c1[nH]ncc1-c1cccc(Br)c1)C1CO1 (centres undefined) 33.6%
CC(C)CCNC(=O)c1cc(-c2ccncc2)nc2ccc(S(=O)(=O)N3CCOCC3)cc12 28.7%
Cc1cc(C)cc(OCC(=O)Nc2nc3ccc([N+](=O)[O-])cc3s2)c1 13.3%
Cc1cc(/C=N/Nc2ncnc(N)c2[N+](=O)[O-])c(C)n1-c1ccccc1 3.7%
Cc1ccc(NC(=O)C2CCN(S(=O)(=O)c3ccc4c(c3)NC(=O)C(C)S4)CC2)cc1Cl (centres undefined) 39.1%
CCOc1ccccc1C(=O)N1CCN(C(c2ccccc2)c2ccccc2)CC1 22.1%
CN(C(=O)/C=C/c1ccc([N+](=O)[O-])s1)c1ccccc1 37.1%

inhibition, active:
N#Cc1ccc(C(=O)Nc2nc(-c3cccs3)c(C(=O)C(F)(F)F)s2)cc1 70%
O=C(N/N=C/c1ccccn1)c1cc(-c2ccc(Cl)cc2)nc2ccccc12 104%
Cc1sc2ncnc(Sc3nnnn3-c3ccccc3)c2c1C 89.8%
CC1=C(C(=O)OCc2ccc3c(c2)OCO3)C(c2ccc(F)cc2)NC(=O)N1 (centres undefined) 104%
COc1cc(OC)cc(C(=O)Nc2nc(-c3ccccc3)c(-c3ccccc3)o2)c1 78.7%
O=C(Nc1nnc(-c2ccc(F)cc2)o1)c1cccc([N+](=O)[O-])c1 89.2%
Cc1ccc(CS(=O)(=O)c2ccc(C(=O)N3CCN(c4ccccn4)CC3)cc2[N+](=O)[O-])cc1 53%
Oc1c(I)cc(I)c2cccnc12 89%
Cc1ccc2c(c1)[nH]c1c(N3CCN(Cc4ccccc4)CC3)ncnc12 72.7%
CCN(Cc1ccccc1)S(=O)(=O)c1ccc(C(=O)Nc2nnc(C3CC3)o2)cc1 92.7%
O=C(OCn1ncc(Cl)c(Cl)c1=O)c1ccc(F)cc1 83.1%
Cc1cc(Br)ccc1NC(=O)c1cnc(N2CCN(c3ccccn3)CC2)c2ccccc12 73.3%
CN(C)S(=O)(=O)c1cccc(NC(=S)Nc2cccc3cnccc23)c1 62.5%
O=C(CNC(=O)OCc1ccccc1)Oc1cc2oc(=O)cc(-c3ccccc3)c2cc1Cl 83.1%
